A number with no mark means an inactive call.
System: Vero E6 infected with SARS-CoV-2
Assay: inhibition of SARS-CoV-2 cytopathic effect; higher = more antiviral protection, active = above 15
Details: 48 h

| Compound | inhibition of SARS-CoV-2 cytopathic effect (1 nM) | inhibition of SARS-CoV-2 cytopathic effect (8.33 nM) | inhibition of SARS-CoV-2 cytopathic effect (100 nM) | inhibition of SARS-CoV-2 cytopathic effect (833.33 nM) | inhibition of SARS-CoV-2 cytopathic effect (10000 nM) |
| --- | --- | --- | --- | --- | --- |
| CN(Cc1cnc2nc(N)nc(N)c2n1)c1ccc(C(=O)N[C@@H](CCC(=O)O)C(=O)O)cc1 [methotrexate] | -1.04% | -0.21% | -0.4% | 2% | -1.41% |
| Cc1c(-c2ccccc2)oc2c(C(=O)OCCN3CCCCC3)cccc2c1=O [flavoxate] | -1.05% | 0.44% | 0.93% | -0.65% | 0.61% |
| CC(C)Oc1cccc(-n2c(CCc3c[nH]c4ccc(Br)cc34)nc3ccccc3c2=O)c1 | -1.06% | 2.18% | 2.14% | 0.14% | 0.06% |
| Fc1cc(F)c2c(c1)[C@H]1C=CC[C@H]1C(c1cccnc1)N2 (stereo not given in full) [Golgicide A] | -0.89% | 0.7% | -0.27% | -0.71% | -3.16% |
| Nc1ccn([C@H]2C[C@H](O)[C@@H](CO)O2)c(=O)n1 [torcitabine] | -1.42% | -0.61% | 0.39% | -0.39% | 1.92% |
| CCN1CCN(Cc2ccc(-c3cc4c(N[C@H](C)c5ccccc5)ncnc4[nH]3)cc2)CC1 | 1.55% | 0.57% | -1.71% | -10.4% | -16% |
| CCCN1CCC[C@@H]2Cc3n[nH]cc3C[C@H]21 [quinpirol-(-)] | -2.17% | 2.95% | 0.48% | -2.24% | -0.87% |
| CCCNCCc1ccc(NS(=O)(=O)c2ccc(OC(F)(F)F)cc2)cc1 | 2.87% | 3.37% | -0.23% | 1.93% | -4.37% |
| Cc1cc(CN)cc(C)c1NC(=O)c1ccc(-c2cc(Cl)ccc2Cl)o1 | -1.09% | 1.98% | 3.29% | -1.5% | 66.2% (active) |
| Oc1cc2c(cc1O)C(c1ccccc1)CNCC2 (stereo not given) | 3.06% | 1.73% | 1.53% | 1.32% | 0.48% |
| CC(C)(O)CS(=O)(=O)Nc1ccc2c(c1)CCN(C(=O)COc1cccnc1)C2 [Nampt-IN-1] | -1.96% | -2.55% | -5.64% | -15.6% | -25.6% |
| O=C(/C=C/c1ccc(CN(CCO)CCc2c[nH]c3ccccc23)cc1)NO [dacinostat] | -2.47% | -2.54% | -6.55% | -21.1% | -23.2% |
| Cc1cccc(-c2[nH]c(CNc3ccccc3F)nc2-c2ccc3ncnn3c2)n1 | 0.31% | 3.47% | 1.38% | 1.08% | 2.46% |
| Cc1cccc(Oc2nc3c(C)cccn3c(=O)c2/C=C(\C#N)c2nc3ccccc3s2)c1 | -0.1% | 1.16% | 0.8% | 3.43% | 0.62% |
| Cc1ccc(-c2nn(C(C)(C)CNC(=O)c3ncccc3C)c3ncnc(N)c23)cc1 [WEHI-345-analog] | 0.48% | 1.39% | -0.26% | 0.47% | -2.28% |
| CC[C@@H]([C@H](C)O)n1ncn(-c2ccc(N3CCN(c4ccc(OC[C@@H]5CO[C@@](Cn6cncn6)(c6ccc(F)cc6F)C5)cc4)CC3)cc2)c1=O [posaconazole] | 0.11% | 0.51% | 0.36% | 2.23% | -6.91% |
| CN1C(=O)N(c2ccc(C#N)c(C(F)(F)F)c2)C(=O)[C@]1(CO)c1ccccc1 [GLPG0492-R-enantiomer] | 2.05% | 2.68% | 0.3% | 1.61% | 2.02% |
| C/C=C/c1cc(OC)c(OC)cc1OC [alpha-asarone] | 0.99% | 0.62% | -3.56% | -3.9% | -0.33% |
| Cc1ccc(=O)n(-c2ccccc2)c1 [pirfenidone] | 3.93% | 6.69% | 3.96% | 3.47% | 5.58% |
| CCCCCCCC(=O)N[C@H](CN1CCCC1)[C@H](O)c1ccc2c(c1)OCCO2 [eliglustat] | 3.28% | 2.4% | -0.12% | 4.02% | 0.05% |

| Compound | inhibition of SARS-CoV-2 cytopathic effect (1 nM) | inhibition of SARS-CoV-2 cytopathic effect (8.33 nM) | inhibition of SARS-CoV-2 cytopathic effect (100 nM) | inhibition of SARS-CoV-2 cytopathic effect (833.33 nM) | inhibition of SARS-CoV-2 cytopathic effect (10000 nM) |
| --- | --- | --- | --- | --- | --- |
| CN1CCC(=C2c3ccccc3CCc3sccc32)CC1 [pizotifen] | 2.55% | -0.27% | 0.72% | 1.5% | -3.38% |
| N#Cc1ccc2[nH]c(O)c(-c3ccc(CN4CCOCC4)cn3)c2c1 | -0.78% | -0.13% | -0.01% | 4.77% | 11.4% |
| CS(=O)(=O)CCNCc1nc(-c2ccc3ncnc(Nc4ccc(OCc5cccc(F)c5)c(Cl)c4)c3c2)cs1 | 1.4% | 3.81% | 0.15% | -4.71% | -4.14% |
| COC(=O)/C=C/C(=O)N[C@@H]1CC[C@@]2(O)[C@H]3Cc4ccc(O)c5c4[C@@]2(CCN3CC2CC2)[C@H]1O5 [beta-funaltrexamine] | -1.34% | 1.21% | -0.8% | 1.68% | 6.01% |
| Cc1ccc(C(=O)Nc2ccc(CN3CCN(C)CC3)c(C(F)(F)F)c2)cc1C#Cc1cnc2cccnn12 [ponatinib] | 0.65% | 1.8% | 5.2% | 1.27% | -10.9% |
| CCCCOc1cc(C(=O)OCCN(CC)CC)ccc1N [oxybuprocaine] | 0.54% | 0.93% | 5.2% | 3.06% | -0.68% |
| CC(C)(C#N)c1ccc(N2C(=O)OCc3cnc4ccc(-c5cnc6ccccc6c5)cc4c32)cc1 | 4.95% | 2.48% | 2.65% | 2.93% | 4.4% |
| C=C(C)[C@H]1CN[C@H](C(=O)O)[C@H]1CC(=O)O [kainic-acid] | -1.66% | 0.99% | 0.37% | -1.94% | -0.79% |
| CCCCN1CCC(CNC(=O)c2c3n(c4ccccc24)CCCO3)CC1 [piboserod] | -0.67% | 1.75% | 0.6% | -0.97% | 1.25% |
| O=S1(=O)c2cccc3cccc(c23)N1CCCN1CCN(c2ccc(F)cc2)CC1 [fananserin] | -2.57% | -1.46% | -1.21% | -2.34% | -0.89% |
| O=C1Nc2cc(Cl)c(Cl)cc2N2CCNC[C@H]12 | -0.02% | -0.54% | 1.72% | 0.92% | 1.67% |
| O=C1c2ccccc2C(=O)C1c1ccc(Br)cc1 [bromindione] | -0.87% | 2.1% | -2.65% | 1.04% | 0.05% |
| N#CN1CCCC1 [pyrrolidine-1-carbonitrile] | 3.76% | 2.93% | -2% | 1.38% | 2.45% |
| O=C(O)c1cnn(-c2nc3cc(OC(F)(F)F)c(Cl)cc3[nH]2)c1 | 0.36% | 1.44% | 1.23% | 1.43% | -0.28% |
| C[C@@H]1c2ccccc2CN1CC1=NCCN1 (racemic) | -1.04% | -0.79% | -0.96% | 1.02% | -0.71% |
| CN(C)CCn1nnnc1SCC1=C(C(=O)O)N2C(=O)[C@@H](NC(=O)Cc3csc(N)n3)[C@H]2SC1 [cefotiam] | 1.69% | -0.06% | -0.67% | 1.14% | 0.56% |
| NCC(CC(=O)O)c1ccccc1 (stereo not given) [fenigam] | -0.57% | 0.98% | 0.48% | -0.72% | 1.87% |
| C[C@@]1(O)[C@H](O)[C@@H](CO)O[C@H]1n1ccc(N)nc1=O | 5.4% | -1.76% | -3.15% | -5.49% | -2.07% |
| CS(=O)(=O)c1cccc(CNc2nc(Nc3ccc4c(c3)CCC(=O)N4)ncc2C(F)(F)F)c1 | -1.14% | -1.29% | 0.06% | 1.33% | -3.75% |
| FCc1ccc(OCCOc2ccc(Cl)cc2Cl)c(Cl)n1 | 2.16% | 2.42% | 2.11% | 1.12% | 1.65% |

— the supplement of paper PMC13380429
